# From PubChem BioAssay AID434970 (Sanford-Burnham Center for Chemical Genomics, 2010)
# The campaign covered roughly 11,000 compounds. About 310 (2.8%) were called active. No stated cut-off is given here; in the data, active means activity change below about -85%; inactive means the rest. Shown is part of a subset that was picked to be rich in actives.
# Test system: intestinal alkaline phosphatase [Mus musculus]
# Test: activators of mouse IAP, confirmation, biochemical, luminescence, single concentration (AID 434970)
# Conditions: purified mouse IAP, CDP-Star luminescence, 30 min, at 10 µM; activation factor: measured here: IAP activation factor, stronger effect = higher value; activity change, negative = activation: stronger effect = lower value
Compound,activation factor,"activity change, negative = activation"
CN1CC2([N+](=O)[O-])CC=C(Oc3ccccc3)C([N+](=O)[O-])(C1)C2 (configuration not stated),0.919,8.05% (inactive)
Cc1cc(C)c2c(-n3cccc3)c(C(=O)NNS(=O)(=O)c3ccc(Br)cc3)sc2n1,0.865,13.5% (inactive)
OCCCN1c2ccccc2Nc2nnc(-c3ccccc3)cc21,3.08,-208% (active)
O=C(CN1CCN(S(=O)(=O)c2ccc(Cl)cc2)CC1)NC(=O)NC1CCCCC1,0.929,7.05% (inactive)
N[C@@H](Cc1ccccc1)c1nnc2sc(SCc3ccccc3)nn12,0.972,2.75% (inactive)
O=C(Nc1cnn(Cc2ccc(Cl)c(Cl)c2)c1)C12CC3CC(CC(C3)C1)C2,1.17,-16.9% (inactive)
COc1cccc(-c2csc(NC(=O)Nc3ccccc3)n2)c1,2.11,-111% (active)
CCn1c(CNc2nc3ccccc3n2C(C)C)nc2ccccc21,1.97,-97.3% (active)
O=C(NCCc1ccccc1)c1cc(-c2ccccc2)c(N2CCOCC2)s1,1.46,-45.9% (inactive)
CCCOc1ccc(Oc2cc(C)nc(SC)n2)nn1,1.01,-1% (inactive)
Cc1cc(C)cc(NC(=S)NCc2ccc3c(c2)OCO3)c1,1.81,-80.9% (inactive)
CC(C)c1ccc(NC(=O)C2CC(=O)Nc3nc4ccccc4n32)cc1 (configuration not stated),2.38,-138% (active)
CC[C@]1(C(=O)OC)[C@H]2C(=O)N(C)C(=O)[C@H]2[C@H]2CN=C(SCc3ccc(C#N)cc3)N21,1.07,-6.55% (inactive)
CC(C)(C)N(NC(=O)Nc1ccc(Cl)c(Cl)c1)C(=O)c1ccccc1,3.95,-295% (active)
CC[C@H](C)[C@@H](C(=O)NCCCCCCCCCCC(=O)N1CCN(C(=O)OC(C)(C)C)CC1)n1cc(CCCCN=C(NC(=O)OC(C)(C)C)NC(=O)OC(C)(C)C)nn1,2.29,-128% (active)
O=C(Nc1cccc(F)c1)C1CC(=O)N(c2ccc(Cl)cc2)C1 (configuration not stated),1.07,-7.45% (inactive)
C[C@H](CO)N1C[C@H](C)[C@@H](CN(C)C(=O)Nc2ccc(C(F)(F)F)cc2)Oc2ccc(NC(=O)NC3CCCCC3)cc2C1=O,1.76,-76.3% (inactive)
COc1ccc(NC(=O)N(C)C[C@H]2Oc3ccc(NC(=O)NC4CCCCC4)cc3C(=O)N([C@H](C)CO)C[C@@H]2C)cc1,1.61,-60.9% (inactive)

Compound,activation factor,"activity change, negative = activation"
COc1ccc(OC)c(NC(=O)C(=O)/C=C(\O)c2cc(OC)ccc2OC)c1,0.905,9.55% (inactive)
N#Cc1c2c(c(NCc3cccnc3)n3c1nc1ccccc13)CCC2,0.779,22.1% (inactive)
FC(F)Sc1ccc(NC(=S)NC2CCCCC2)cc1,1.25,-24.7% (inactive)
Cc1occc1-c1nnc(SCC(=O)Nc2ccc3c(c2)OCO3)n1CC1CCCO1 (configuration not stated),0.919,8.1% (inactive)
Cc1cccc(NC(=O)c2cn(-c3ccccc3)nc2-c2ccccc2)c1,1.64,-64% (inactive)
CCOC(=O)c1sc(N=NC2=C(O)CC(C)(C)CC2=O)c(C(=O)OCC)c1C,3.1,-210% (active)
COc1cccc(NC2=NC3(CCCCC3)N=C(N)N2)c1,1.5,-50.5% (inactive)
Cc1c(Cl)cccc1NC(=S)NCCC(C)C,1.19,-19.2% (inactive)
CC(=O)c1ccc2c(c1)N(C)c1ccccc1S2,0.875,12.5% (inactive)
COc1ccc(C(=O)NCC(C)C)c(OC)c1,0.893,10.7% (inactive)
CCn1nnnc1SCC(=O)Nc1ccc2c(c1)OCO2,0.992,0.8% (inactive)
CCOC(=O)c1cccc(NC(=O)CCS(=O)(=O)c2cccs2)c1,1.01,-0.85% (inactive)
O=C(Nc1cccc(Cl)c1)NC1CCN(C2CCCCC2)C1 (configuration not stated),1.85,-84.9% (inactive)
Cc1ccc(OCCn2cnc3c(N)ncnc32)cc1,0.932,6.8% (inactive)
Cc1ccc(NC2=NC(C(=O)Nc3ccc(C)c(C)c3)CC(=O)N2)cc1 (configuration not stated),0.958,4.15% (inactive)
CCn1c(CC(=O)Nc2ccc(C)cc2)nnc1SCC(=O)NCc1ccccc1,1,-0.4% (inactive)
CC(C)OC(=O)c1cccc(NC(=O)c2ccccc2)c1,0.988,1.25% (inactive)
CCOC(=O)N1CCC(NC(=O)C2CCC(Cn3c(=O)[nH]c4ccccc4c3=O)CC2)CC1 (configuration not stated),0.908,9.15% (inactive)
